Source: the supplement of paper PMC11732987, “Enantioselective OTUD7B fragment discovery through chemoproteomics screening and high-throughput optimisation” (Communications Chemistry, 2025)

Legend:
Experiment in all cases: log2 ratio of Biotin-Ahx-Ub-VS probe labelling (fragment/DMSO); higher = less target engagement (more negative = stronger competition), active = hit call of the paper (q ≤ 0.05, log2 ratio ≤ -1)
Conditions in all cases: compound concentration: 200 uM; treatment time: 3 h
[1] = molecular target: T1, USP42 (UniProt Q9H9J4)
T1 sequence (whole entry): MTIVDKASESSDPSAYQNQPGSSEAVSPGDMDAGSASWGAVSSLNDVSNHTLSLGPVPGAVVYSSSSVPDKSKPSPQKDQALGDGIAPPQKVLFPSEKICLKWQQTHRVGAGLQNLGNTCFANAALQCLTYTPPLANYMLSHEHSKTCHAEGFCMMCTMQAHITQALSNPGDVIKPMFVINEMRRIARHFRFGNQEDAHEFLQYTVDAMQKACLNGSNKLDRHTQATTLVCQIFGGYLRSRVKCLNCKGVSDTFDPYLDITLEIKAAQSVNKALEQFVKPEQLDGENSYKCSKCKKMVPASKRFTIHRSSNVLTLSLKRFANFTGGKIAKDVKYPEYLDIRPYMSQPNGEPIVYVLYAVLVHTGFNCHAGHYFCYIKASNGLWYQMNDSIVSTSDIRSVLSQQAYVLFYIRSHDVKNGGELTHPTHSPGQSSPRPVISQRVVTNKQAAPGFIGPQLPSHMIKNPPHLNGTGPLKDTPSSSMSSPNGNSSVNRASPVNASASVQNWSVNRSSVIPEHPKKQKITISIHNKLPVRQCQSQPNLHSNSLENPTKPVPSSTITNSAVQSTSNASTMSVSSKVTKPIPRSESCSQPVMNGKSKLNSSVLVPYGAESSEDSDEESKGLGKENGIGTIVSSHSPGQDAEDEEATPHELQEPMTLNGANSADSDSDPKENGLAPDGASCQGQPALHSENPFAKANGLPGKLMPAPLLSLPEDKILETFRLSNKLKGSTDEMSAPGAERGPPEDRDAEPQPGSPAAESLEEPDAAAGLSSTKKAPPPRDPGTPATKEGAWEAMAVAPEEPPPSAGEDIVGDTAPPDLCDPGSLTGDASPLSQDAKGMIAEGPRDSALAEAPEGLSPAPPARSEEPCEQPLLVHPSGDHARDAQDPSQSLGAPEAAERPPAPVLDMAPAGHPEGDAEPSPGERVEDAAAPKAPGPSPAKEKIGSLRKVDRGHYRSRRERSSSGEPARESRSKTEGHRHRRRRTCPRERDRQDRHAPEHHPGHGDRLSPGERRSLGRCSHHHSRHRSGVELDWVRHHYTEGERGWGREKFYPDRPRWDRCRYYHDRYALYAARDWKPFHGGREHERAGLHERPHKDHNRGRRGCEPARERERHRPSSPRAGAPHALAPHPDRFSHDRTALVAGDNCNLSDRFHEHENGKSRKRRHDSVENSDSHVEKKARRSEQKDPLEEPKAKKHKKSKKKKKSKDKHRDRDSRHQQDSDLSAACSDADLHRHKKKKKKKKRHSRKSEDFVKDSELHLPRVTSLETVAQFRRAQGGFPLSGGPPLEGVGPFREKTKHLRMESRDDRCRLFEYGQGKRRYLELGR
How it was run: (§1)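 HEK293T lysate in Tris/CHAPS/IGEPAL buffer with protease inhibitors (495 µg per sample) was given fragment at 200 µM or vehicle for 3 h, in triplicate. It then received Biotin-Ahx-Ub-VS at 0.5 µM final for 1 h. Labelled DUBs were NeutrAvidin-enriched, digested with LysC and trypsin, and run by diaPASEF LC-MS/MS. Values are average log2 fragment/vehicle ratios by unpaired t-test on global-median-normalised Spectronaut quantities of proteins with ≥2 unique peptides.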

[2] = molecular target: USP46 (UniProt P62068)
Chain of USP46 (P62068 whole entry): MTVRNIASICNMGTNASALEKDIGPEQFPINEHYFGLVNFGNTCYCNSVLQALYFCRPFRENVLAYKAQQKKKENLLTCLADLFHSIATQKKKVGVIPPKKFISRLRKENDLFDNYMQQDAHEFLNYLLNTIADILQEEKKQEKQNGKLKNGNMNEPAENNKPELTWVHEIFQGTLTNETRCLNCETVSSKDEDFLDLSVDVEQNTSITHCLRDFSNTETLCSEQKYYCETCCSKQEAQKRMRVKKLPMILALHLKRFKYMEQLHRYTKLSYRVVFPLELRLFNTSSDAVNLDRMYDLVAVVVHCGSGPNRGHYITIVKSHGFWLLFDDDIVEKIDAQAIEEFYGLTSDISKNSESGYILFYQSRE
How it was run: as §1

[3] = molecular target: T2, USP47 (UniProt Q96K76)
T2 sequence (whole entry): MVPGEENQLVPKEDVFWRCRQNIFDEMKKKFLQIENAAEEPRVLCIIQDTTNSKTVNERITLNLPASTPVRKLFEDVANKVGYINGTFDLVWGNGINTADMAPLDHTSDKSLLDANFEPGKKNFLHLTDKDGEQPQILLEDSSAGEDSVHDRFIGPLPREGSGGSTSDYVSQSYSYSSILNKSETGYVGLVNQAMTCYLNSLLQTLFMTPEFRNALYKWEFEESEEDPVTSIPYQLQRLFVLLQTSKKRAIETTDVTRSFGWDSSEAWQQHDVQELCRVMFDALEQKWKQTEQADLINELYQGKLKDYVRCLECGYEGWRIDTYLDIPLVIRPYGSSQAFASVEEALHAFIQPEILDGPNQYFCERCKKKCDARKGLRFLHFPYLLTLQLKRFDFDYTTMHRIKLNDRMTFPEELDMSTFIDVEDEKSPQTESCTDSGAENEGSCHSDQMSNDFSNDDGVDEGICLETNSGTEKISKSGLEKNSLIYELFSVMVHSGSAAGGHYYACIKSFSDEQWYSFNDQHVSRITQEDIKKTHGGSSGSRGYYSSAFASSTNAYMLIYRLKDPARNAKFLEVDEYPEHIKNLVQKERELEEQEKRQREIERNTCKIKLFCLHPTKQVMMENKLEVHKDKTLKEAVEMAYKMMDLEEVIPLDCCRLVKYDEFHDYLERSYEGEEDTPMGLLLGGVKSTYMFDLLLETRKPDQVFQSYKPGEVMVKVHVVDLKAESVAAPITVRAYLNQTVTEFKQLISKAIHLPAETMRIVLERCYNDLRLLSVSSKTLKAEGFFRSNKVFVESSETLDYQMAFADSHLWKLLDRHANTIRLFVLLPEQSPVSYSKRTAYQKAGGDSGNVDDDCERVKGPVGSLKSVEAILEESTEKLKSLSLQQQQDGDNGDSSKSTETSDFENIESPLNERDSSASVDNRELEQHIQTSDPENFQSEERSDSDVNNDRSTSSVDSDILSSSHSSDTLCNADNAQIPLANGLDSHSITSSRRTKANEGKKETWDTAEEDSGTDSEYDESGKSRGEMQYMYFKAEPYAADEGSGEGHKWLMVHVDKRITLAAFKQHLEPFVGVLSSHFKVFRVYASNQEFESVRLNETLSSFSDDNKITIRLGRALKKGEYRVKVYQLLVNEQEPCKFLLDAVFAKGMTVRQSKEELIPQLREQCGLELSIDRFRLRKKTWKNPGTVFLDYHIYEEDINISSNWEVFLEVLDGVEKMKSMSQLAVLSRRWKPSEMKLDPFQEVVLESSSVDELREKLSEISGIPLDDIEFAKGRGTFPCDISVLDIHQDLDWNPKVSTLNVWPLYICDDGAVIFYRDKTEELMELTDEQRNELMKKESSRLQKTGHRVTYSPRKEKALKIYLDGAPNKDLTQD
How it was run: as §1

[4] = molecular target: T3, USP48 (UniProt Q86UV5)
T3 sequence (whole entry): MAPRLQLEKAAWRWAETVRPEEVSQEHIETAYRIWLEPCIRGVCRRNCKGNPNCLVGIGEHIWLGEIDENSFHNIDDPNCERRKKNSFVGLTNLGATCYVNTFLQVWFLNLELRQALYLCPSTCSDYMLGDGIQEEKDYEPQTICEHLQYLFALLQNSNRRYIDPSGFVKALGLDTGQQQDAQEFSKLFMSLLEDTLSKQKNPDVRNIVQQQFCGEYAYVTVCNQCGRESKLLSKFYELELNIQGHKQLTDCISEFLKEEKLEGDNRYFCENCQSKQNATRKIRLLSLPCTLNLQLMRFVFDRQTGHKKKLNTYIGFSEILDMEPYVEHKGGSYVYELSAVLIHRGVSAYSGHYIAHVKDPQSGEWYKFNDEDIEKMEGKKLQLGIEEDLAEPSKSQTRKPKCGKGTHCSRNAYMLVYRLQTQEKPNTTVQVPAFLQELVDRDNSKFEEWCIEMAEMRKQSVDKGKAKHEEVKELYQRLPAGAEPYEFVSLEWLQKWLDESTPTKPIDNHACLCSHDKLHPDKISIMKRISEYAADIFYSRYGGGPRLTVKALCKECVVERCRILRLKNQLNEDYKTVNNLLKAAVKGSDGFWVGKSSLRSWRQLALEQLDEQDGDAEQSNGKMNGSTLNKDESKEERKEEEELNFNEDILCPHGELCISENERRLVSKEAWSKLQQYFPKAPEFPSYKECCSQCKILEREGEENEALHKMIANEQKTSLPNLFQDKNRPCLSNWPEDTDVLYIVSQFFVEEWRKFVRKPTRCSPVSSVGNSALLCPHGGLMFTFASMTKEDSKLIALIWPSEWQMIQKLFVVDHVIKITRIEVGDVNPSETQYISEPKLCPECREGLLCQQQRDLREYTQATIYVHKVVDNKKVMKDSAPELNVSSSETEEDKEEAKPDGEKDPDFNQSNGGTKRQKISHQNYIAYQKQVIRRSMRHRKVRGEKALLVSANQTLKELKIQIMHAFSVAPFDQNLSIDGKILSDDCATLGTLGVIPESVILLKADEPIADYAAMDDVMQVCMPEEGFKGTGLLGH
How it was run: as §1

[5] = molecular target: T4, USP5 (UniProt P45974)
T4 sequence (whole entry): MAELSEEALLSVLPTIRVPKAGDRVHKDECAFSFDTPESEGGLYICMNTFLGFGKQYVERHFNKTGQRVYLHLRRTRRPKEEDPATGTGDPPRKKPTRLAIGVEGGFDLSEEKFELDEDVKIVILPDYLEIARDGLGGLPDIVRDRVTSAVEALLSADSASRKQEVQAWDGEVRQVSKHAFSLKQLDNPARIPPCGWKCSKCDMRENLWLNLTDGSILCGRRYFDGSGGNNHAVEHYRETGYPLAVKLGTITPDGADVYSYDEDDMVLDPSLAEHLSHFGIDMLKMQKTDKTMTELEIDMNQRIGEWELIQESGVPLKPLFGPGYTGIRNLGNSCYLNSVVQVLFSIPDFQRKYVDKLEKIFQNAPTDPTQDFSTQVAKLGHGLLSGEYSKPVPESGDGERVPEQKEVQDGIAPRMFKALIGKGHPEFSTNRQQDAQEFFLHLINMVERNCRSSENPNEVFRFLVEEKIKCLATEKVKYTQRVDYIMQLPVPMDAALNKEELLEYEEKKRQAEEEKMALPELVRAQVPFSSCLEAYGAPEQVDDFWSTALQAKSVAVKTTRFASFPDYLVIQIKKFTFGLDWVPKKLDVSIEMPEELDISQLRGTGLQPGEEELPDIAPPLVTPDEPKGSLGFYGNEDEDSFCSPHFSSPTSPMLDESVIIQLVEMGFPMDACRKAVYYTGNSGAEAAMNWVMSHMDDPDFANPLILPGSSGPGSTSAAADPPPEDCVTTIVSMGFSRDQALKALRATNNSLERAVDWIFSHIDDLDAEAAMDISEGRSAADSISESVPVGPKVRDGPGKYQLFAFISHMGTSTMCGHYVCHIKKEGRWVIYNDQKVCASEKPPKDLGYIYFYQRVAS
How it was run: as §1

[6] = molecular target: USP54 (UniProt Q70EL1)
Chain of USP54 (Q70EL1 whole entry): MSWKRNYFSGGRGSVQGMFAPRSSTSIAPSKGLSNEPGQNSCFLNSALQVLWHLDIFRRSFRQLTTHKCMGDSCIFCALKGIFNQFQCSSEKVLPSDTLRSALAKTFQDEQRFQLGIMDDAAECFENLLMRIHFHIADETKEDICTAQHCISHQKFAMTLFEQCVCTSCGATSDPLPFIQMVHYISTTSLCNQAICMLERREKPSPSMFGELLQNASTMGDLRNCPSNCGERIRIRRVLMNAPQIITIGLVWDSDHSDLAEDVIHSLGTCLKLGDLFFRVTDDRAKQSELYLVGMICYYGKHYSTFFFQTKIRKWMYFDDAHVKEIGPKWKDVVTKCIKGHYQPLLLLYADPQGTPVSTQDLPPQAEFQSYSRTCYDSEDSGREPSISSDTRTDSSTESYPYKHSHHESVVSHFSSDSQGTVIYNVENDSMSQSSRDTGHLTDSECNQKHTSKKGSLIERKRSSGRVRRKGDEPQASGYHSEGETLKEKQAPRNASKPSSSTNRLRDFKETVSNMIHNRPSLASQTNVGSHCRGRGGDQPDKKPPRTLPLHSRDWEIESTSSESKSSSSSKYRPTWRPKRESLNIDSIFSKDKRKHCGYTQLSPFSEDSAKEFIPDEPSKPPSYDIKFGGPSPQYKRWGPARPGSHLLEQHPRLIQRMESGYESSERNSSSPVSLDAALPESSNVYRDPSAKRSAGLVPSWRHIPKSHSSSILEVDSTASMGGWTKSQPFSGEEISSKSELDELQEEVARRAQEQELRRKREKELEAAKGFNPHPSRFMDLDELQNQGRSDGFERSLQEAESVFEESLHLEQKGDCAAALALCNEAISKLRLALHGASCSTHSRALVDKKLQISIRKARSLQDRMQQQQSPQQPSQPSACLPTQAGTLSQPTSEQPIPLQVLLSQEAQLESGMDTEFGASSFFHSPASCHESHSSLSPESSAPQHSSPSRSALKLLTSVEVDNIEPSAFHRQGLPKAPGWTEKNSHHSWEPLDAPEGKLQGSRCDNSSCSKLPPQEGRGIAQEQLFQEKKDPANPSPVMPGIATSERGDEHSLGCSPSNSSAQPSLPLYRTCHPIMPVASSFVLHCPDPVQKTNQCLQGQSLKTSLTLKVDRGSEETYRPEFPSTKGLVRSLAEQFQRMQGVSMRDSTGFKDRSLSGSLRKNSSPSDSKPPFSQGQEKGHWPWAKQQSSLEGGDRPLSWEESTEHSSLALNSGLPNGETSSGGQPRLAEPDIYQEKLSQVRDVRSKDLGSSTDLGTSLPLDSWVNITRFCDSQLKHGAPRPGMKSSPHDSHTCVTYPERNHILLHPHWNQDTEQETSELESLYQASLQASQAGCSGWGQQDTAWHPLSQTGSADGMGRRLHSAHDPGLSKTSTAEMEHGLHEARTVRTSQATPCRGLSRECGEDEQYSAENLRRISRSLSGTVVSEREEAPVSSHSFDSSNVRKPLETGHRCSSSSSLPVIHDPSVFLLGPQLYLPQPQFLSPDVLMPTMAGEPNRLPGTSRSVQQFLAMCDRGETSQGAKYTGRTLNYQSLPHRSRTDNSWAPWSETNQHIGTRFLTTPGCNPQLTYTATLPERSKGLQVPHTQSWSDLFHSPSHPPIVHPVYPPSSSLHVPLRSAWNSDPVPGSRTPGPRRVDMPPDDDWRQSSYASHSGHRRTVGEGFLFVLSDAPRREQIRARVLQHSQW
How it was run: as §1

[7] = molecular target: USP7 (UniProt Q93009)
How it was run: as §1

[8] = molecular target: T5, USP8 (UniProt P40818)
T5 sequence (whole entry): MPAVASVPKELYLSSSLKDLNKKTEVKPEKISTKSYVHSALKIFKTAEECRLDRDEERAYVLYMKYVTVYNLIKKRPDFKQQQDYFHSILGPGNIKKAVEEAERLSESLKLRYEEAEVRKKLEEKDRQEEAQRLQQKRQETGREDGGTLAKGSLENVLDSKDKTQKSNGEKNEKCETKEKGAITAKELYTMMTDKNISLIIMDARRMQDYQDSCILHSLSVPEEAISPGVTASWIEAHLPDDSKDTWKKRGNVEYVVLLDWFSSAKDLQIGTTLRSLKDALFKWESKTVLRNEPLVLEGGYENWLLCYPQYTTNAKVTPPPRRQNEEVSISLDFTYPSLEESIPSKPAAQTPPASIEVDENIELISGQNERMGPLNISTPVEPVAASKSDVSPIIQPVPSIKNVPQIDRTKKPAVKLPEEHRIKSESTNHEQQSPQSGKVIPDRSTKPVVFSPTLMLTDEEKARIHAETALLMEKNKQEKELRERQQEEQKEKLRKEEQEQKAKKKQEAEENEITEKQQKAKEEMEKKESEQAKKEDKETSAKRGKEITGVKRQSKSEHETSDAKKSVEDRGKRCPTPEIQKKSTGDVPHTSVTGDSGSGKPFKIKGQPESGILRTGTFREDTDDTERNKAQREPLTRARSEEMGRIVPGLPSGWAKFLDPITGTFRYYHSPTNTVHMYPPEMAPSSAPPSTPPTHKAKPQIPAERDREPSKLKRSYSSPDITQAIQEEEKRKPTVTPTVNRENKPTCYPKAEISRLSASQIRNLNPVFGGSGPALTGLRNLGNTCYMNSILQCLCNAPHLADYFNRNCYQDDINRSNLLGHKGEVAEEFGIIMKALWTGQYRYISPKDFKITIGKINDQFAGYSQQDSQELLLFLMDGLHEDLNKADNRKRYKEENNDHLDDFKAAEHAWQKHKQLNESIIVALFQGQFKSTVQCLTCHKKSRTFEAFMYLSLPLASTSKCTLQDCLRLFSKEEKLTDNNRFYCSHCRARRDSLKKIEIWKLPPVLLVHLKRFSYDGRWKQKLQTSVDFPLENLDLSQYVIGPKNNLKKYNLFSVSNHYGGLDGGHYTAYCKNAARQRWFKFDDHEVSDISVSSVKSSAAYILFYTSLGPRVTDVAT
How it was run: as §1

[9] = molecular target: USP9X (UniProt Q93008)
Chain of USP9X (Q93008 whole entry): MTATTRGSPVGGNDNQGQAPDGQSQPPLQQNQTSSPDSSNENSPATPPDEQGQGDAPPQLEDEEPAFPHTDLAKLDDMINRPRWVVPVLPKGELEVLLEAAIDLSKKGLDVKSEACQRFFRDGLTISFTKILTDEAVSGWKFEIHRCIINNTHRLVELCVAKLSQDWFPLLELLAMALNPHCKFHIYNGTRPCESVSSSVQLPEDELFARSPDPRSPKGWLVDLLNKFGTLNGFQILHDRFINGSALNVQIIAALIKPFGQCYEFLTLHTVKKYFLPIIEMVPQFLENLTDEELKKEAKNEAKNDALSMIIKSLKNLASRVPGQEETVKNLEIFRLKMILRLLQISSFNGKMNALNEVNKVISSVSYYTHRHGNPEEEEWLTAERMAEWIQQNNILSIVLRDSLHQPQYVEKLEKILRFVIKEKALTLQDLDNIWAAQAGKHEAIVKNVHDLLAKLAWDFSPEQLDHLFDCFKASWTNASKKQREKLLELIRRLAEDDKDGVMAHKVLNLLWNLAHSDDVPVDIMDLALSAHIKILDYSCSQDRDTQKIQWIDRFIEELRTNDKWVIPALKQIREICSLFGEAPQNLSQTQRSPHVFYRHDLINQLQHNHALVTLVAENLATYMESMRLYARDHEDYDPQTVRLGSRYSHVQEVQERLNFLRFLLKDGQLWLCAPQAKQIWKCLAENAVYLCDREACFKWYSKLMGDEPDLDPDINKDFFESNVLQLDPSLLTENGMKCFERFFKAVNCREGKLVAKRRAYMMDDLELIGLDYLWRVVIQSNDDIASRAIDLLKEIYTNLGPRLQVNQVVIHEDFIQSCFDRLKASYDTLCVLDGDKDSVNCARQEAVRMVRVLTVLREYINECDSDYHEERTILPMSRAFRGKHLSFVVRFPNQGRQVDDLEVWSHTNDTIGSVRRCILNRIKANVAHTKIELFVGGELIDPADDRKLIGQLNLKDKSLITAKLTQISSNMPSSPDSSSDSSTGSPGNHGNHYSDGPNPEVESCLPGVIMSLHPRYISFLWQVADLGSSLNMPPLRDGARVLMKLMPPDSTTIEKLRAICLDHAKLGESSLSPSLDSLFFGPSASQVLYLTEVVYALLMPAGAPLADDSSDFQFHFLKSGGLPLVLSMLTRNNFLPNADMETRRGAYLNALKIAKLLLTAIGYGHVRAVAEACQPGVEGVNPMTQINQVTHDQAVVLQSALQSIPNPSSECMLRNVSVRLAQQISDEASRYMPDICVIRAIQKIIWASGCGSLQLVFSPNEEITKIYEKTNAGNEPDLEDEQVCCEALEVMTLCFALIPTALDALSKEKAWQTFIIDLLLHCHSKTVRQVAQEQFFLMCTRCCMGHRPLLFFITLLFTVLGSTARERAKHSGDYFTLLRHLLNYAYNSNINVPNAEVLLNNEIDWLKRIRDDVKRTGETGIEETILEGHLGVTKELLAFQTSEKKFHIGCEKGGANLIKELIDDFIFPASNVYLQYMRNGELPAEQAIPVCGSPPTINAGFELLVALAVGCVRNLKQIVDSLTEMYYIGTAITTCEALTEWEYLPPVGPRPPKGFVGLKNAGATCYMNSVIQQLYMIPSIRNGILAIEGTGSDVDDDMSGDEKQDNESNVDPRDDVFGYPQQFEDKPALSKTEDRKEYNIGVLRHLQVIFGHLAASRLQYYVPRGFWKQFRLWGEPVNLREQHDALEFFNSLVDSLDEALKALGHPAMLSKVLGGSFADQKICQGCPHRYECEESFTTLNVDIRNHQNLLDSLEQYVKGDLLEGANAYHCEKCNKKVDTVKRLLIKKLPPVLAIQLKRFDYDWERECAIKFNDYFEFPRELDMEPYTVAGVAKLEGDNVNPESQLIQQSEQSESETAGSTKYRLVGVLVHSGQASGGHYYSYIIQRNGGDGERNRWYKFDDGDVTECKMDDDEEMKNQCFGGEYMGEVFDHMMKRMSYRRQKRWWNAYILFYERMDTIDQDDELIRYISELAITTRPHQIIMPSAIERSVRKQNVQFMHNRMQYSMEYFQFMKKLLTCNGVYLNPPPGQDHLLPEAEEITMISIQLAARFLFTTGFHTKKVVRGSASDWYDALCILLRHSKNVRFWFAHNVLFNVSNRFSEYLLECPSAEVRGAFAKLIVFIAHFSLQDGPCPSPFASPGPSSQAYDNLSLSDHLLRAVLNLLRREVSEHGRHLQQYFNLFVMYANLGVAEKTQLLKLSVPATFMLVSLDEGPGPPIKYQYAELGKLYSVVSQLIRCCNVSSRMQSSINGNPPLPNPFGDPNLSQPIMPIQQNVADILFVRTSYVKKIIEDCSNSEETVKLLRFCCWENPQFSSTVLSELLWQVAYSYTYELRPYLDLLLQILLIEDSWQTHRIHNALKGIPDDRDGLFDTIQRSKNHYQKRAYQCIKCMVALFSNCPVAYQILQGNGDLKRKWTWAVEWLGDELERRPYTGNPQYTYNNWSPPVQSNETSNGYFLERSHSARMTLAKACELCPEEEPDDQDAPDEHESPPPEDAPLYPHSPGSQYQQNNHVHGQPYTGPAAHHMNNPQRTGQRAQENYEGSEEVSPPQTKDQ
How it was run: as §1

[10] = molecular target: UniProt O00487
Chain of UniProt O00487 (O00487 whole entry): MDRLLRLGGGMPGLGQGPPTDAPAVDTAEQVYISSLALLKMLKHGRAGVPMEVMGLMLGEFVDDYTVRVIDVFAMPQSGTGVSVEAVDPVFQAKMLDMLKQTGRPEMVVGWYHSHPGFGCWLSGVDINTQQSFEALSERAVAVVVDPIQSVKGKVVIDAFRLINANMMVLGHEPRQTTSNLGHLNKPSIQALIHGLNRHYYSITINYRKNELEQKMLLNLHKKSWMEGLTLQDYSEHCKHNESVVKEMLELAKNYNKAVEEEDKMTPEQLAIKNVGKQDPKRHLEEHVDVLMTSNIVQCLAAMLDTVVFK
How it was run: as §1

Measured: log2 ratio of Biotin-Ahx-Ub-VS probe labelling

O=C(CCl)N1CCC(c2nc3ccccc3o2)CC1
inactive: [1] -0.0372 | [2] -0.0557 | [3] -0.397 | [4] -0.598 | [5] 0.186 | [6] 0.726 | [7] -0.746 | [8] -0.0637 | [9] -0.351 | [10] -0.154
